Screening results deposited in PubChem by several laboratories.
PostGolgi ctrl: inhibits growth of the yeast control strain; AID 738; 98,000 tested, 5% active; inhibition, % at 10 µM; efflux-deficient yeast background strain, growth absorbance A615, 16 h
MT1-MMP txn act: MT1-MMP promoter transcription activation; 86,000 tested, 0.16% active; activation factor at 10 µM; AID 750; HT1080 MT1-MMP promoter luciferase reporter, luminescence, overnight; active compounds read high;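 active means activation factor of at least 2 for MT1-MMP transcription at 10 µM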
Measles CPE: protection of cells from measles virus. protection (pct of control), % at 4 µM. 140,000 tested, 1.5% active. Measles virus-infected cells, CPE protection, absorbance; in the data active means protection mostly above about 24%, no sharp cut-off; inactive means mostly below about 26%
PostGolgi yeast: growth inhibition of a yeast mutant, post-Golgi transport screen; inhibition, % at 10 µM; 98,000 tested, 0.9% active; post-Golgi transport phenotypic cell assay; AID 739;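 further: yeast cells grown in 1536-well plates; yeast grown about 18 h at 30C before absorbance read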
Active calls of the source: *; nt = no result shown. Rows were chosen to be rich in hits. Some 5.3% of all compounds tested hit in one or more screens of this group. Unless noted, no stated cut-off is given here; in the data, active means inhibition above about 30%; inactive means the rest.

SMILES	PostGolgi ctrl	MT1-MMP txn act	Measles CPE	PostGolgi yeast
COc1ccc([N+](=O)[O-])cc1NC(=O)CSc1ccccc1	10	nt	66*	-8
O=C(c1csc2ccccc12)N1CCN(c2ccc(Cl)c(Cl)c2)CC1	36*	nt	2	18
COc1ccc(-c2nnc(SCc3cc(C)ccc3C)n2N)cc1	4	1.3	14	-3
O=C(NCCc1ccccc1)C1CCCN1C(=O)Nc1ccc(F)cc1 (centres undefined)	4	1.2	29*	3
CCC(C)[C@H](NC(=O)Nc1ccc(S(N)(=O)=O)cc1)C(=O)O (some centres undefined)	nt	nt	8	nt
CCOc1ccc(C2C(C(=O)c3ccc(C)o3)=C(O)C(=O)N2CCN2CCOCC2)cc1OC (centres undefined)	8	1	12	-4
O=C(NC1CCCCC1)N1CCC(n2cnc3ccccc32)CC1	27	1	76*	-16
CCc1nc(C)cn1S(=O)(=O)c1cc(C)c(OC)c(C)c1C	19	1.2	38	13
Cc1ccc(/C(=N\O)c2oc3c(C)c4oc(=O)cc(C)c4cc3c2C)cc1	nt	1.2	4	nt
CC(=O)Nc1nnc(SCC(=O)NC(C)(C)C)s1	32*	1	3	-4
CC1CCN(c2nc3ccc(C(=O)N4CCN(Cc5ccc6c(c5)OCO6)CC4)cc3s2)CC1	41*	nt	25	10
Cc1ccc(C)c(S(=O)(=O)N2CC(=O)N(CCc3ccccc3)C(=O)C2)c1	nt	nt	2	nt
O=C(CSc1cnc2ccccc2n1)c1ccc(F)cc1	nt	nt	7	nt
O=c1oc2cc(OCc3c(F)cccc3Cl)ccc2cc1-c1ccccn1	18	nt	46*	10
c1ccc(-c2csc3nnc(SCc4ccc5c(c4)OCO5)n23)cc1	33*	1	15	-3
N=c1ncn(CC(O)CO)c2nc(N3CCOCC3)[nH]c12 (centres undefined)	10	nt	5	-4
CC(Oc1ccc(Cl)cc1Cl)C(=O)Nc1ccc(S(=O)(=O)Nc2cnc3ccccc3n2)cc1 (centres undefined)	49*	nt	8	57*
CCOC(=O)NC1(C(F)(F)F)C(=O)N(Cc2ccccc2)C2=C1C(=O)CC(C)(C)C2 (centres undefined)	13	1.2	7	8
Cc1cc(C)c2c(N)c(C(=O)NCC3CCCCC3)sc2n1	7	1.4	25*	3
Nc1ccc(-c2nc3c(Cl)c(N)ccc3[nH]2)cc1	33*	1	6	6
CC(C)OC(=O)C(C)Oc1ccc(C(=O)NCCc2ccccc2)cc1 (centres undefined)	3	1.3	3	4
CCOc1c2ccc(C(=O)NCc3ccc(C)cc3)cc2nn1CC	-4	nt	6	-8
Cc1ccc(C)c(NC(=O)c2nnn(Cc3ccccc3C)c2N)c1	33*	1.2	13	-4
Cn1c2c(c(=O)n(C)c1=O)C1(C(=O)Nc3ccccc31)C(C#N)=C(N)O2 (centres undefined)	5	nt	31	1
CN(Cc1ccccc1)c1nc(-c2cccc([N+](=O)[O-])c2)nc2ccccc12	nt	nt	20	nt
SMILES	PostGolgi ctrl	MT1-MMP txn act	Measles CPE	PostGolgi yeast
COc1ccc(Cl)cc1N1C(=O)/C(=C\c2sccc2C)N=C1SCC(=O)NC1CC1	18	nt	15	-1
CS(=O)(=O)N(Cc1ccccc1)c1ccc(C(=O)NC2CCCCC2O)cc1 (centres undefined)	-1	1.2	4	-3
CS(=O)(=O)N(Cc1ccccc1)c1ccc(C(=O)NCc2cccnc2)cc1	-1	1.2	23	6
CC(Oc1ccc(Cl)cc1Cl)C(=O)Nc1ccncc1 (centres undefined)	44*	1	9	58*
Cc1cccc(NC(=O)C2(c3cccs3)CCOCC2)n1	nt	nt	11	nt
Cc1nn(Cc2ccc(Cl)cc2Cl)c(C)c1NC(=O)c1sc2ccccc2c1Cl	3	nt	9	2
COc1ccccc1NC(=O)N(Cc1ccco1)Cc1cc2c(C)ccc(C)c2[nH]c1=O	nt	1	26	nt
Cc1sc(NC(=O)c2ccco2)c(C(Nc2ccccn2)c2ccccc2)c1C (centres undefined)	nt	nt	28	nt
CC(=O)Nc1sc2c(c1C(=O)N1CCOCC1)CCCCC2	-4	1	17	11
O=[N+]([O-])c1ccc(N2CCOCC2)cc1NC(c1ccccc1)c1ccccc1	nt	nt	45*	nt
COc1ccc(Cc2nnc(NC(=O)c3ccco3)s2)cc1	15	1.2	1	-6
c1ccc(-c2nc3nonc3nc2-c2ccccc2)cc1	31*	0.8	7	16
Cc1nc(C#N)c(N/N=C/c2c(F)cccc2Cl)o1	nt	nt	5	nt
Cc1cccc(-n2c(O)c(C=Nc3ccc(O)cc3)c3ccccc3c2=O)n1	nt	nt	4	nt
Cc1ccc(CN2CCN(/N=C/c3ccc(C)s3)CC2)c(C)c1	nt	nt	5	nt
COc1cc(/C=N/OCC(=O)Nc2cc(C)on2)ccc1OCc1ccccc1	nt	nt	75*	nt
CCC(=O)Nc1ccc(N2CCN(S(C)(=O)=O)CC2)cc1	nt	nt	4	nt
